Screens deposited in PubChem by National Center for Advancing Translational Sciences (NCATS).
HT1080 IDH1KD tx: kills HT-1080 cells with IDH1 knockdown; HT-1080 IDH1 knockdown viability, ATP luminescence, 48 h; Potency, µM (series often up to 46.1 µM), for inactives: at the highest dose activity, negative = toxicity, actives largely listed as cytotoxic; hit rate 2% among 360,000;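 note: potency is the fitted concentration of half-maximal effect; 0% = DMSO wells and -100% = cell-free medium wells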
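After a 2 h attachment period, IDH1KD HT-1080 cells took pin-transferred compound for 48 h at 37 °C; ATP-based luminescence after 10 min room-temperature reagent incubation reported viability.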
DT40 TDP1 CPT: growth inhibition of DT40 Tdp1-/-;hTDP1 cells with camptothecin (screen for TDP1 inhibitors) | Potency, µM (doses to about 46.2 µM), for the others: at the top dose activity change, negative = growth inhibition, hits mostly inhibitors | hit rate 12% among 420,000 | chicken DT40 Tdp1-/-;hTDP1 cells + 20 nM CPT, ATP luminescence, 48 h; note: potency is the fitted concentration of half-maximal effect; nearly all actives have a fitted effect of over 55% in size
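Cell growth measured by CellTiter-Glo luminescence after a minimum 48 h, 37 C compound exposure with 20 nM CPT in Tdp1-knockout DT40 cells stably expressing hTDP1, seeded 400/well; qHTS titration format.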
HT1080NT lethal: kills 2HG-producing HT-1080-NT fibrosarcoma cells; HT-1080-NT fibrosarcoma viability, CellTiter-Glo ATP luminescence, 48 h; Potency, µM (doses to about 46.1 µM), inactives show top-dose activity, negative = less viability, most hits filed as cytotoxic; hit rate 1.6% among 360,000;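 note: NT is the 2HG producing partner of a matched IDH1 knockdown line; potency is the fitted concentration of half-maximal effect; 0% = DMSO-treated cells and -100% = media-only wells without cells; nearly all actives have a fitted effect of over 55% in size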
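750 cells/well, RPMI + 5% FBS; 2 h settle, compound pin-transfer, 48 h at 37 degrees C. CellTiter-Glo 10 min RT, luminescence. Normalized to DMSO and media-only wells.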
DT40 TDP1 no CPT: qHTS for Inhibitors of human tyrosyl-DNA phosphodiesterase 1 (TDP1): qHTS in cells in absence of CPT | hit rate 15% among 420,000 | AID 686978, 2013 | Potency, µM (doses to about 46.2 µM), for the others: at the highest dose activity change, negative = growth inhibition, most hits filed as inhibitors | DT40 Tdp1-/- hTDP1 cells, no CPT, ATP luminescence, 48 h; note: potency is the fitted concentration of half-maximal effect; nearly all actives have a fitted effect of over 55% in size
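Luminescent ATP content (CellTiter-Glo) served as the growth readout. Knockout chicken DT40 cells expressing human TDP1 were exposed to compounds without camptothecin for a minimum 48 hr at 37 °C.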
IL-1B inflam inh: inflammasome signaling inhibition, IL-1 beta readout | THP-1 LPS/ATP IL-1B secretion, AlphaLISA, 16 h; active compounds read low | activity change, % at 57.5 µM | hit rate 4.7% among 360,000 | AID 743279; in the data active = activity change below about -50%; inconclusive = mostly about -30% to -49%
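Secreted IL-1B measured by AlphaLISA bead assay after 16 h compound exposure of THP-1 cells; compounds (final up to 57.5 uM) added 1 h before LPS (250 ng/mL) and ATP (1.25 mM) stimulation; lower signal means less secretion.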
Starred values were filed as active, the others as inactive; u = inconclusive; x = not tested or not shown; [ ] = another dose, or the depositor's remark. This is a sample that favours compounds with a hit; in the whole collection about 19% have one here. Unless noted, calls come from the whole dose curve; as a rule, active = well fitted curve in the direction sought with a large enough effect; inconclusive = small, poorly fitted or top-dose-only effect, or another doubt; inactive = no such curve, though single readings can be large; an effect the other way counts as inactive or inconclusive. Unless noted, % is set by controls: 0 for no effect and ±100 for the full control effect.

SMILES | HT1080 IDH1KD tx | DT40 TDP1 CPT | HT1080NT lethal | DT40 TDP1 no CPT | IL-1B inflam inh
Cc1ccc(S(=O)(=O)N(CCC(=O)NCC(c2ccccc2)N(C)C)c2ccccc2)cc1 (stereo unspecified) | 13% | u | -10% | -22% | -13
COc1ccc(-c2csc(C(C)(O)c3cccnc3)n2)cc1 (stereo unspecified) | u | 16µM* | u | 21µM* | -65*
NC(=O)C1CCN(S(=O)(=O)c2cc3c4c(c2)CCN4C(=O)CC3)CC1 | -2% | 2% | -1% | -10% | 5
COC(=O)c1ccc(CSc2c(C(C)C)cnc3c2c(=O)n(C)c(=O)n3C)cc1 | x | u | x | 23µM* | x
COc1ccccc1N1CCN(C2CCCN(S(=O)(=O)c3ccccc3)C2)CC1 (stereo unspecified) | -1% | -25% | 0% | u | 0
CC(C)c1cnc2c(c1SCc1cccc(C(F)(F)F)c1)c(=O)n(C)c(=O)n2C | x | u | x | 23µM* | x
N=c1c2c3c(sc2nc2n1CCCCC2)CCCCC3 | -9% | 23µM* | -2% | 12µM* | -12
CCCc1cc(C(=O)Nc2c(C)nn(Cc3ccc(Cl)c(Cl)c3)c2C)no1 | x | 13µM* | x | 26µM* | x
O=C(CCCC(=O)OCC(Cl)=C(Cl)Cl)Nc1ccc(F)cc1 | 3% | -2% | 14% | -7% | 17
O=C(Nc1ccccc1)OCc1cncs1 | 2% | -17% | 3% | -24% | -2
O=C(NC1CCCc2ccccc21)C1CCN(c2nnc(-n3cccc3)s2)CC1 (stereo unspecified) | -14% | 23µM* | -6% | u | -26
C[C@@H]1CCCCO[C@@H](CN(C)CC2CC2)[C@@H](C)CN([C@H](C)CO)C(=O)c2cc(N(C)C)ccc2O1 | -12% | 22% | 4% | 10% | 16
O=C(COc1ccc(Br)cc1Cl)Nc1ncn[nH]1 | x | -10% | x | -12% | x
O=C1CN(C(=O)Cn2ncc(Cl)c(Cl)c2=O)c2ccccc2N1 | 4.1µM* | 7.3µM* | 4.6µM* | 8.2µM* | -106*
CC(C)c1ccc(NC(=O)c2ccc(CN3CC(=O)N4CCCCC4C3=O)cc2)cc1 (stereo unspecified) | x | u | x | 16µM* | x
N#Cc1cc2c(OCC(O)CN3CCN(C(c4ccccc4)c4ccccc4)CC3)cccc2[nH]1 (stereo unspecified) | x | 8.9µM* | x | 5.6µM* | x
Cc1ccc(SCCOCCN2CCc3ccccc3C2)cc1 | 0% | u | 1% | 16µM* | 6
O=C(COC(=O)CNC(=O)c1ccccc1)NCc1ccc2c(c1)OCO2 | 12% | 1% | -1% | 4% | 1
COc1ccc(/C=N/NS(=O)(=O)c2ccccc2)cc1OS(=O)(=O)c1ccc(C)cc1 | -4% | u | -5% | 18µM* | 21
COc1ccc(C(=O)N2N=C(c3cccc(OC)c3)CC2(O)C(F)(F)F)cc1 (stereo unspecified) | -2% | u | 24% | 23µM* | u
COc1cc(/C=N/NS(=O)(=O)c2ccccc2)ccc1OS(=O)(=O)c1ccc(C)cc1 | 21% | 1% | 17% | -6% | -4
Clc1cccc(Cl)c1/C=C/c1ccn[nH]1 | u | 18µM* | u | 10µM* | -2
CSc1ncc(CN2CCc3c([nH]c4ccccc34)C2c2cccc(O)c2)cn1 (stereo unspecified) | -14% | u | -5% | 26µM* | 7
COc1ccc(C(=O)NNC(=O)C2=NN(c3ccccc3)C(=O)CC2)cc1 | -4% | 5% | -5% | 16% | -8
Cc1c(C(=O)N2CCCCCC2)sc2ncnc(NCC3CCCO3)c12 (stereo unspecified) | x | -6% | x | -25% | x
SMILES | HT1080 IDH1KD tx | DT40 TDP1 CPT | HT1080NT lethal | DT40 TDP1 no CPT | IL-1B inflam inh
CC1CCN(C(=O)CSc2c(C(C)C)cnc3c2c(=O)n(C)c(=O)n3C)CC1 | x | 26µM* | x | 16µM* | x
COc1ccc2c(c1)OC/C(=C/c1cccs1)C2=O | 8% | 3% | 10% | u | -27
CCCCCn1c(=O)[nH]c2cc(C(=O)Nc3cc(OC)cc(OC)c3)ccc2c1=O | x | 13µM* | x | 23µM* | x
N#Cc1ccsc1NC(=O)CSc1nnc(NC2CC2)s1 | 5% | 0% | 0% | -11% | 30
COc1cc(/C=N/Nc2ccc([N+](=O)[O-])cc2S(=O)(=O)N2CCOCC2)cc(OC)c1OC | 11% | 4% | 11% | u | 26
CC(=O)c1ccc(NC(=O)C2CCCN(S(=O)(=O)c3cn(C)cn3)C2)cc1 (stereo unspecified) | x | -5% | x | -13% | x
CCCCNS(=O)(=O)c1ccc2nc(-c3cccnc3)cc(C(=O)NCCCOC(C)C)c2c1 | x | -29% | x | u | x
C/C(=N\NC(=O)c1cc(-c2ccccc2C)nc2ccccc12)c1cccnc1 | -2% | u | -1% | u | -4
O=C(NC(=O)c1cccc(F)c1)Nc1ccc(-c2cc(C(F)(F)F)nn2-c2ccccc2)cc1 | x | -23% | x | -23% | x
Cc1ccc(NC(=O)C(=O)NCC2CCCO2)cc1 (stereo unspecified) | -2% | -5% | 0% | -4% | -17
CC1CCN(C(=O)c2ccc3c(c2NCCO)C(=O)c2ccccc2C3=O)CC1 | u | 23µM* | u | 18µM* | -23
O=C(c1ccc(Cl)cc1)N1CCC(=O)N(C(CO)Cc2ccccc2)CC1 (stereo unspecified) | 0% | 5% | -2% | 8% | 60
O=[N+]([O-])c1ccc(NN=Cc2ccco2)nc1 | -23% | 3% | -5% | -28% | 31
COC(=O)Cn1c(=NC(=O)c2ccc3c(c2)OCCO3)sc2ccccc21 | x | -3% | x | -11% | x
CCOc1ccc(NC(=O)Cn2nnc(-c3ccccc3F)n2)cc1 | -16% | 21µM* | 0% | u | 27
CN(C)c1cccc(CNC(=O)c2csc([C@@H]3O[C@H](CO)[C@@H](O)[C@H]3O)n2)c1 | 0% | 13µM* | 25% | 12µM* | 13
Cc1sc(NC(=O)c2cccc(N3C(=O)CCC3=O)c2)nc1-c1ccccc1 | -1% | -5% | -7% | u | -57*
